Our source for the composite z-score values is PubChem BioAssay.

In the test the target is Fibroblast growth factor 2 (Homo sapiens) (UniProt P09038). The experiment in a line: FGF2 binders on small-molecule microarrays, primary screen, biochemical, small-molecule microarray, 635/667 nm fluorescence (AID 1133). Conditions: small-molecule microarray binding, FGF2, fluorescence 635/667; higher = more signal.
Sequence of Fibroblast growth factor 2 (Homo sapiens) (P09038 whole entry, looked up): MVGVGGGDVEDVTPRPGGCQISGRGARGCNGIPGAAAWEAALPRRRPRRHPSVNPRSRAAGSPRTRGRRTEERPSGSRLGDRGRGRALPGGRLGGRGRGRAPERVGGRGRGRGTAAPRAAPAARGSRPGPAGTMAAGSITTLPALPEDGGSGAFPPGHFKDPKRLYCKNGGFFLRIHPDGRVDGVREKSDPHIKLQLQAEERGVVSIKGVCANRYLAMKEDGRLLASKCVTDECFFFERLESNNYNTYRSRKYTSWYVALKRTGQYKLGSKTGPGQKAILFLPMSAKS
The molecule `CN1C(=O)C2C=CC(C(O)C#Cc3ccccc3)N(Nc3ccccc3)C2C1=O` (stereo unspecified) returned a composite z-score of 0.101.
For the molecule `CN(C)c1ccc(C(O)C2C=CC3C(=O)N(c4ccccc4)C(=O)C3N2Nc2ccc([N+](=O)[O-])cc2)cc1` (stereo unspecified), the composite z-score was -0.181.
In the case of `CN(C)C(=O)[C@@]1(Cc2ccccc2CN=[N+]=[N-])N=C(c2ccc(OCCCO)cc2)O[C@H]1c1ccccc1CN=[N+]=[N-]` it was -0.025; in that of `O=C1OCC=C[C@H]2OC34C=CCN(Cn5nnc6ccccc65)C(=O)[C@H]3N(CCCO)C(=O)[C@@H]4[C@@H]12` (stereo partly specified), -0.241; in that of `C[N+](C)(C)CCCCCCNC(=O)[C@H]1C[C@H]2C(=O)N[C@@H](Cc3ccccc3)C(=O)N2[C@H]1c1ccc(O)cc1`, 0.916.
To `COCCOC(=O)N1C(=O)[C@@]2(c3cc(C#CCCO)ccc31)[C@H](C(=O)Nc1nc3ccccc3s1)[C@H]1C(=O)O[C@H](c3ccccc3)[C@H](c3ccccc3)N1[C@@H]2c1ccccc1OCCO` belongs 0.69; to `COc1cc2c(cc1OC)CN(C(=O)[C@@H]1[C@H]3C(=O)O[C@H](c4ccccc4)[C@H](c4ccccc4)N3[C@H](c3ccc(OCCO)cc3)[C@@]13C(=O)Nc1ccc(C#CC4(O)CCCCCC4)cc13)CC2`, 1.13.
In the case of `COc1cc(CO)cc(I)c1O[C@H]1C=C(C(=O)NCCO)C[C@@H](NCc2ccc(F)cc2)[C@@H]1O` it was 1.03; in that of `[N-]=[N+]=NCc1ccccc1C[C@@]1(C(=O)NCc2ccccc2)N=C(c2ccc(OCCCO)cc2)O[C@@H]1c1ccccc1N=[N+]=[N-]`, -0.58.
Take `O=C(CS)NCCCCCNC(=O)[C@@H]1C[C@@H]2C(=O)N3CCC[C@H]3C(=O)N2[C@@H]1c1cccc(OCCO)c1`: the composite z-score amounted to 1.24.
On to `C=C(C)c1cc2c(c(CCCCCC)n1)[Si](C(C)C)(C(C)C)OC2`, for which the composite z-score is -1.45.
In the case of `CCCCC(O)C1C=CC2C(=O)N(c3ccccc3)C(=O)C2N1Nc1ccc(C(C)C)cc1` (stereo unspecified), the composite z-score is -0.138.
`COCCOC(=O)N1C(=O)[C@@]2(c3cc(C#CC4=CCCCC4)ccc31)[C@H](c1ccc(OCCO)cc1)N1[C@H](c3ccccc3)[C@H](c3ccccc3)OC(=O)[C@H]1[C@@H]2C(=O)N1CCN(c2ncccn2)CC1` yielded a composite z-score of 0.692.
In the case of `C=C(COC)/C(=C/C[C@H](OC(C)=O)c1ccc(OCCO)cc1)c1cc(C(=O)OC)ccc1OC` it was 1.67; in that of `CC1CC/C=C\[C@H]2OC34C=CCN(c5ccc(Cl)cc5)C(=O)[C@H]3N(CCCCCO)C(=O)[C@]4(C)C2C(=O)O1` (stereo partly specified), -1.04; in that of `CN1C(=O)C2C=CC(C(O)c3cccc(O)c3)N(Nc3ccccc3)C2C1=O` (stereo unspecified), -0.191.
Consider `O=C1NC(=O)C2C1C=CC(C(O)c1c(F)cccc1Cl)N2Nc1ccc(Cl)cc1Cl` (stereo unspecified), for which the composite z-score was -0.891.
To `COc1ccc([Si](C)(C)[C@@H]2[C@@H](CCO)O[C@]3(C(=O)N(Cc4ccc(N5CCCCC5=O)cc4)c4ccccc43)[C@H]2C)cc1` belongs 1.1; to `C=CCC(OC(C)=O)[C@@H]1[C@@H](N(Cc2cc3ccccc3o2)C(=O)c2ccc(C)cc2)c2cc(OCCCO)ccc2N1C(=O)Cc1ccc(OC)cc1` (stereo partly specified), 0.158; to `CCOc1cc(C(O)C2C=CC3C(=O)N(C)C(=O)C3N2Nc2ccccc2)ccc1O` (stereo unspecified), -0.153.
As for `O=C(CS)NCCCCCCNC(=O)[C@H]1C[C@H]2C(=O)N[C@@H](Cc3ccccc3)C(=O)N2[C@H]1c1ccc(O)cc1`, the composite z-score was determined as 1.62.
The molecule `CC(c1ccccc1)C(O)C1C=CC2C(=O)N(c3ccccc3)C(=O)C2N1Nc1ccc([N+](=O)[O-])cc1` (stereo unspecified) had a composite z-score of 0.328.
To `COc1ccccc1CN1C(=O)c2ccccc2[C@@]2(Cc3ccccc3N(CC(F)(F)F)C2=O)[C@@H]1c1ccc(CO)cc1` belongs 0.731.
To `COC(=O)C(CC#Cc1ccc2c(c1)[C@]1(C(=O)N2)[C@H](C(=O)N2CCN(c3ncccn3)CC2)[C@H]2C(=O)O[C@H](c3ccccc3)[C@H](c3ccccc3)N2[C@@H]1c1ccc(OCCO)cc1)C(=O)OC` belongs 1.63.
To `[N-]=[N+]=Nc1ccccc1[C@@H]1OC(c2ccc(OCCCO)cc2)=N[C@]1(Cc1ccccc1)C(=O)NCC(O)CO` (stereo partly specified) belongs 1.06; to `Cc1cc(C)c(C(O)C2C=CC3C(=O)NC(=O)C3N2Nc2ccc(Cl)cc2Cl)c(C)c1` (stereo unspecified), 0.752; to `COC(=O)c1c2oc(c1C(=O)OC)C(=O)N(Cc1ccccc1)Cc1cn(nn1)C[C@H](Cc1ccccc1)NC(=O)N[C@H](CO)CC2`, -0.107.
Molecule `C=CCNC(=O)[C@H]1[C@@H]2C(=O)O[C@@H](c3ccccc3)[C@@H](c3ccccc3)N2[C@@H](c2ccc(O)cc2)[C@]12C(=O)N(C(=O)OCCOC)c1ccccc12` had a composite z-score of 0.198.
Regarding `O=C1C=C(c2ccccc2)C(=O)c2ccc([C@H]3Oc4ccccc4S(=O)(=O)N4CCC[C@@H]34)cc21`, the composite z-score is -0.0096.
To `Cc1ccc(S[C@]2(C(=O)NCC(F)(F)F)CC(=O)N(C3CCCCC3)[C@@H]2c2ccc(CO)cc2I)cc1` belongs 0.621; to `COc1ccc(C#Cc2ccc3c(c2)[C@]2(C(=O)N3)[C@H](c3ccc(O)cc3)N3[C@H](c4ccccc4)[C@H](c4ccccc4)OC(=O)[C@H]3[C@@H]2C(=O)O)cc1`, -0.218.
For the molecule `COC(=O)[C@@]1(Cc2ccc(OC)cc2)[C@@H]2C(=CC(=O)[C@H]2CC(=O)C(=O)N(C)C)CN1C(=O)c1ccccc1`, the composite z-score is -0.139.
To `CCOC(=O)c1ccc(NC(=O)O[C@H]2[C@H](OC(=O)Nc3ccc4c(c3)OCO4)[C@H](OC(=O)Nc3ccc4c(c3)OCO4)[C@@H](OC)O[C@@H]2CO)cc1` belongs 1.42.
`C=CCN1Cc2ccccc2[C@H]2OC(c3ccc(OCCCO)cc3)=N[C@@]2(CC=C)C1=O` registered a composite z-score of 1.87.
Take `CN(C)CCCNC(=O)[C@@]1(C)c2ccccc2C(=O)N(Cc2ccccc2)[C@H]1c1ccc(CO)cc1`: the composite z-score was -0.0132.
In the case of `CCCCCCCCCCC(O)C1C=CC2C(=O)N(C)C(=O)C2N1NC(=O)OC(C)(C)C` (stereo unspecified) it was -0.531.
